# Records with an inconclusive call do not appear. Values without a mark were called inactive. Activity calls are given as the source filed them. The call rests on the fitted dose curve; in most records, active means well fitted cell-killing curve with a large enough effect; inconclusive means small, poorly fitted or top-dose-only effect, or effect the other way; inactive means flat fitted curve, though single readings scatter.
# System: C33A
# Assay: Primary qHTS to identify gynecologic anti-cancer compounds using libraries of approved drugs and bioactive compounds (AID 1345084); further: nearly all actives have a fitted effect of over 55% in size
# Details: Gynecologic cancer cell panel viability, ATPlite luminescence, 48 h; series mostly up to 57.5 µM; activity change, negative = cytotoxicity: at the top concentration
# Method in brief: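 Cytotoxicity screen measuring ATP content by luciferase luminescence. Each compound is applied at five concentrations for 48 h at 37 C with 5% CO2.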
# On the % scale 0 is the no-effect control and ±100 the full control effect; potency means the concentration at half of the fitted maximal effect.
SMILES,"activity change, negative = cytotoxicity",Potency
COc1cc(OC)c2c(=O)[nH]c(-c3cc(C)c(OCCO)c(C)c3)nc2c1,-19.8%,
COc1ccc(C2=NC(c3ccc(Cl)cc3)C(c3ccc(Cl)cc3)N2C(=O)N2CCNC(=O)C2)c(OC(C)C)c1 (centres undefined),10.2%,
CCn1c(=O)c(-c2ccc(-c3cncs3)cc2Cl)cc2cnc(Nc3ccc(N4CCN(C)CC4)cc3)nc21,0.567%,
COC(=O)c1ccc2c(c1)[nH]c1ncnc(NCCCN3CCCCC3)c12,-3.8%,
CN1CCN(c2ccc(Nc3cc(-c4cccc(-n5ccc6cc(C7CC7)cc(F)c6c5=O)c4CO)cn(C)c3=O)nc2)CC1,7.52%,
O=c1nc(-c2ccccn2)sc2ccccc12,-0.617%,
CNc1nc(Nc2ccc(C(=O)N3CCOCC3)cc2OC)nc2[nH]cc(Cl)c12,-3.02%,
Cn1cc(-c2ccc3c(c2)CCN3C(=O)Cc2cccc(C(F)(F)F)c2)c2c(N)ncnc21,-18.3%,
C=C1CCC2[C@](C)(CCC[C@@]2(C)C=O)[C@H]1CC/C(C)=C/CO (some centres undefined),-1.49%,
CC1(CO)CC(O)[C@]2(C(=O)O)CCC34CC3(C=CC3[C@]5(C)C(CC[C@]34C)C(C)(CO)[C@@H](O)[C@H](O)[C@@H]5O)C2C1 (some centres undefined),-14.3% [at 25.3 µM],
C/C=C(/C)C(=O)O[C@@H]1C[C@@H](OC(=O)CC(C)C)C2(C)C3C(=O)C=C(C)C2C3C1(C)C (some centres undefined),-13.8% [at 25.3 µM],
O=C(NCCCN1CCOCC1)c1cnn2c(-c3ccccc3)cc(-c3ccccc3)nc12,-3.01%,
Cc1cc(OCCCS(C)(=O)=O)cc(C)c1-c1cccc(COc2ccc3c(c2)OCC3CC(=O)O)c1 (centres undefined),10.3%,
CC1=C(C(=O)OC2CCCCC2)C(c2ccc([N+](=O)[O-])cc2)C2=C(CC(C)(C)CC2=O)N1 (centres undefined),-21.2%,
CC1(C)CC[C@]2(C(=O)O[C@@H]3O[C@H](CO)[C@@H](O)[C@H](O)[C@H]3O)CC[C@]3(C)C(=CCC4[C@@]5(C)CC[C@H](O[C@@H]6O[C@H](C(=O)O)[C@H](O)[C@H](O)[C@H]6O)C(C)(C)C5CC[C@]43C)[C@@H]2C1 (some centres undefined),0.481% [at 25.3 µM],
CCN1CCN(Cc2ccc(C(=O)Nc3ccc(C)c(Oc4ccc5c(c4)CC(=O)N5)c3)cc2C(F)(F)F)CC1,-3.87%,
CC(=O)c1c(C)cc2cccc(O)c2c1O[C@@H]1O[C@H](CO)[C@@H](O)[C@H](O)[C@H]1O,-19% [at 38.5 µM],
O=C(Nc1ccc(N(Cc2ccsc2)C(=O)Cn2nnc3ccccc32)cc1)C1CC1,18.6%,
COc1ccc(CCc2nc3cc(-c4c(C)noc4C)ccc3n2CC(C)N2CCOCC2)cc1Cl (centres undefined),6.85%,
CNc1cccc(CCOc2ccc3c(c2)CN(CC(F)(F)F)C(=O)[C@H](CC(=O)O)C3)n1,-27.3%,

SMILES,"activity change, negative = cytotoxicity",Potency
CC(C)(O)c1ccn2c(-c3ccc(F)c(-c4ccc(F)cc4C#N)c3)cnc2c1F,5.13%,
Cc1[nH]c2ccccc2c1CCNCc1ccc(/C=C/C(=O)NO)cc1,,251 nM (active)
C[C@@H]1O[C@@H](O[C@H]2[C@@H]3C=CO[C@@H](O[C@@H]4O[C@H](CO)[C@@H](O)[C@H](O)[C@H]4O)[C@@H]3[C@@]3(CO)O[C@@H]23)[C@H](O)[C@H](OC(=O)/C=C/c2ccccc2)[C@H]1O,-17% [at 25.3 µM],
C=C1C(=O)OC[C@@H]1C/C=C(\C)CC1CC(C)C(=O)O1 (some centres undefined),-5.16%,
COc1ccc(S(=O)(=O)n2cnc3cc(C)c(C)cc32)cc1,-35.4%,
C[C@@H]1O[C@@H](O[C@H]2CC[C@@]3(C)C(CC[C@]4(C)C3CC=C3[C@@H]5CC(C)(C)CC[C@]5(C(=O)O[C@@H]5O[C@H](CO)[C@@H](O)[C@H](O)[C@H]5O)CC[C@]34C)[C@]2(C)CO)[C@H](O)[C@H](O[C@@H]2O[C@H](CO)[C@@H](O)[C@H](O)[C@H]2O)[C@H]1O (some centres undefined),-20.9% [at 11.6 µM],
CCCOc1ccc(S(=O)(=O)N2CCN(CCO)CC2)cc1-c1nc2c(CCC)cn(CC)c2c(=O)[nH]1,13.2%,
COc1ccc(CCCN2CCC(COC(c3ccccc3)c3ccccc3)CC2)cc1,-8.32%,
CCNc1nc(Nc2cc(F)c(C(=O)N3CCOCC3)cc2OC)ncc1C(F)(F)F,14.8%,
CC(=O)O[C@@H]1[C@@H](OC(C)=O)[C@H](C)O[C@@H](O[C@H]2[C@@H]3C=CO[C@@H](O[C@@H]4O[C@H](CO)[C@@H](O)[C@H](O)[C@H]4O)[C@@H]3[C@@]3(CO)O[C@@H]23)[C@@H]1OC(=O)/C=C/c1ccccc1,-15.2% [at 25.3 µM],
OC(c1ccc(-c2ccc(CN3CCN(Cc4ccncc4)CC3)cc2)c(F)c1)(C(F)(F)F)C(F)(F)F,-1.63%,
O=C(Nc1ccccc1)N1CCN(c2nc(-c3ccccc3)ns2)CC1,-16.5%,
Cc1cc(N2CCOCC2)ccc1Nc1nc(NC2CCCCC2)c2[nH]cnc2n1,2.11%,
O=C(O)CCc1nccc2c1[nH]c1ccccc12,-3.7%,
O=c1[nH]c2ccc(C#CCN3CCC(Cc4ccccc4)CC3)cc2[nH]1,0.0569%,
COC1=CC(=O)O/C1=C(/OC)[C@@H]1O[C@H]1c1ccccc1,-14.9%,
O=C(Nc1ccc(-c2ccnc(Nc3ccc(N4CCOCC4)cc3)n2)cc1)C1CCCN1 (centres undefined),-6.45%,
CCCCC1CCN(CCCN2C(=O)CCc3ccccc32)CC1,-16%,
O=C(NCc1cccs1)c1cc2nc(-c3ccco3)cc(C(F)(F)Cl)n2n1,6.14%,

# From PubChem BioAssay (NCATS)
